The panel holds about 83,000 compounds, 20% with a hit somewhere; the sample as a whole holds those more often.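 Plates (96-well) were seeded with cells, treated with compound at one concentration, and incubated for 48 hours before percent growth was determined.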 Values without a mark were called inactive. The source made the active and inactive calls. How the source made its calls: active means growth percent below 10; inactive means the rest.

Among the test systems are NCI-H23 lung; NCI-H226 lung; NCI-H322M lung; HOP-62 NSCLC; NCI-H460 lung; HOP-92 NSCLC; NCI-H522 lung; A549/ATCC NSCLC; 786-0 renal; COLO 205 colon.
Common to all, as to test: NCI-60 one-dose screen, 48 h (100 = growth as untreated, 0 = no growth, -100 = all killed)
Holding throughout (conditions): 10 µM unless noted

Take `Oc1cccc(-c2nc(N3CCOCC3)c3c4c(sc3n2)CCCC4)c1`: the growth in the test with NCI-H23 lung is 56.3%; with NCI-H226 lung it was 61.1%; with NCI-H322M lung it was 56%; with HOP-62 NSCLC it was 62%; in the test on NCI-H460 lung, 44.1%; with HOP-92 NSCLC, 11.2%. In addition, the growth in the test on NCI-H522 lung is 42.2%; in the test with A549/ATCC NSCLC, 51.7%; in the test with 786-0 renal, 96.7%; in the test on COLO 205 colon it was 103%.
For `CCOc1cc2ncc(C#N)c(Nc3ccc(OCc4cccc(F)c4)c(Cl)c3)c2cc1NC(=O)CCCCC1CCSS1` (stereo not given), the growth was 101% with NCI-H23 lung; 88.9% with NCI-H226 lung; 90.8% in the test with NCI-H322M lung; 94.4% in the test with HOP-62 NSCLC; 98% with NCI-H460 lung; 78.9% with HOP-92 NSCLC. Besides, the growth with NCI-H522 lung is 66.4%; with A549/ATCC NSCLC it was 73.6%; in the test with 786-0 renal, 89.1%; with COLO 205 colon, 103%.
As for `COc1ccc(-c2cc(=O)c3c(OC)c4ccoc4cc3o2)cc1`, the growth in the test on NCI-H23 lung is 99.4%; in the test on NCI-H226 lung, 95.5%; in the test with NCI-H322M lung it was 77.8%; in the test on HOP-62 NSCLC it was 108%; in the test on NCI-H460 lung it was 73.7%; with HOP-92 NSCLC it was 90.1%. The growth with NCI-H522 lung was 82.4%; in the test on A549/ATCC NSCLC it was 86.2%; in the test on 786-0 renal it was 116%; in the test on COLO 205 colon, 102%.
`Cn1cccc1-c1nc2c3c(ccc2[nH]1)C(=O)c1ccccc1C3=O`: the growth was 85.3% in the test on NCI-H23 lung; 86.2% with NCI-H226 lung; 81.8% in the test on NCI-H322M lung; 102% in the test on HOP-62 NSCLC; 87.2% with NCI-H460 lung; 89% in the test on HOP-92 NSCLC. Further, the growth was 73.6% in the test on NCI-H522 lung, 87.9% with A549/ATCC NSCLC, 103% in the test on 786-0 renal and 120% with COLO 205 colon.
Turning to `Cc1cc(N2CCCC2)nc(NC2CCCC(Nc3ccnc4cc(Cl)ccc34)C2)n1` (stereo not given), the growth with NCI-H23 lung is -41.4% (active); in the test on NCI-H226 lung it was -56.2% (active); with NCI-H322M lung, -42.6% (active); with HOP-62 NSCLC, -84.4% (active); in the test with NCI-H460 lung, -66.3% (active); in the test on HOP-92 NSCLC, -82.7% (active). For the same molecule, the growth was -76.3% (active) in the test on NCI-H522 lung, -88.6% (active) in the test on A549/ATCC NSCLC, -91.1% (active) in the test with 786-0 renal and -90.7% (active) with COLO 205 colon.
On to `COc1cccc(C2=NN3C(C2)c2cc(Br)cc(OC)c2OC32CCN(Cc3ccccc3)CC2)c1` (stereo not given), for which the growth was 95.7% in the test with NCI-H23 lung; 85.3% in the test on NCI-H226 lung; 103% with NCI-H322M lung; 105% in the test on HOP-62 NSCLC; 101% in the test with NCI-H460 lung; 111% with HOP-92 NSCLC. Besides, the growth is 96.2% with NCI-H522 lung, 102% in the test with A549/ATCC NSCLC, 104% in the test with 786-0 renal and 107% in the test with COLO 205 colon.
On to `COc1ccc2c(c1)C(=O)/C(=C/c1cccnc1)CC2`, for which the growth in the test on NCI-H23 lung is 90.9%; in the test on NCI-H226 lung, 107%; in the test with NCI-H322M lung, 106%; in the test on HOP-62 NSCLC it was 97.5%; in the test with NCI-H460 lung, 105%; in the test with HOP-92 NSCLC, 94.7%. Also, the growth in the test with NCI-H522 lung was 73.2%; in the test with A549/ATCC NSCLC, 101%; in the test on 786-0 renal, 94.6%; in the test with COLO 205 colon, 105%.
For `COc1cc2nnc3c4cccnc4[nH]c3c2cc1OC`, the growth was 89.6% with NCI-H23 lung; 40.5% in the test with NCI-H226 lung; 110% in the test on NCI-H322M lung; 96.9% with HOP-62 NSCLC; 25.6% with NCI-H460 lung; -40.8% (active) with HOP-92 NSCLC. Besides, the growth was -75.7% (active) with NCI-H522 lung, 47.2% in the test on A549/ATCC NSCLC, 7.43% (active) with 786-0 renal and 50.2% in the test on COLO 205 colon.
As to `O=C1CC(=NCC(=O)n2c(-c3ccccc3)nc3ccccc32)NN1`, the growth in the test on NCI-H23 lung was 91.8%; in the test on NCI-H226 lung, 90.2%; in the test with NCI-H322M lung, 103%; in the test on HOP-62 NSCLC, 89%; with NCI-H460 lung, 100%; in the test with HOP-92 NSCLC it was 99.5%. In addition, the growth is 84.5% with NCI-H522 lung, 114% with A549/ATCC NSCLC, 107% with 786-0 renal and 111% in the test with COLO 205 colon.
On to `Cc1cc2c3ccccc3ccc2[n+]2ccccc12`, for which the growth in the test with NCI-H23 lung is 46.4%; in the test on NCI-H226 lung, 43.4%; in the test on NCI-H322M lung it was 47.2%; with HOP-62 NSCLC, 9.19% (active); in the test on NCI-H460 lung, 63.1%; in the test on HOP-92 NSCLC it was 71.5%. Further, the growth was -10.1% (active) in the test with NCI-H522 lung, -16.9% (active) with A549/ATCC NSCLC, 24% in the test on 786-0 renal and 54.1% in the test on COLO 205 colon.
Consider `Cc1cc(NS(=O)(=O)c2ccc(-c3cnc(C4CC4)o3)cc2)ccc1Cl`, for which the growth in the test with NCI-H23 lung is 24.3%; in the test with NCI-H226 lung it was 58.4%; in the test with NCI-H322M lung it was 44.7%; in the test on HOP-62 NSCLC it was 34.1%; in the test with NCI-H460 lung it was 7.65% (active); with HOP-92 NSCLC it was 60.7%. The growth is -11.7% (active) in the test on NCI-H522 lung, 15.3% in the test on A549/ATCC NSCLC, 33.7% in the test on 786-0 renal and -13.7% (active) in the test with COLO 205 colon.
Turning to `Nc1nc2ncc(CCNc3ccc(C(=O)O)cc3)nc2c(=O)[nH]1`, the growth is 108% in the test with NCI-H23 lung; 100% with NCI-H226 lung; 125% with NCI-H322M lung; 113% in the test with HOP-62 NSCLC; 114% in the test on NCI-H460 lung; 97.8% in the test with HOP-92 NSCLC. Further, the growth with NCI-H522 lung was 100%; with A549/ATCC NSCLC it was 105%; with 786-0 renal it was 104%; in the test on COLO 205 colon, 105%.
In the case of `OCC(O)c1nc2ccc3[nH]ncc3c2c2c1CCCC2` (stereo not given), the growth was 2.08% (active) in the test with NCI-H23 lung; -4.5% (active) in the test with NCI-H226 lung; 8.59% (active) with NCI-H322M lung; 10.6% in the test on HOP-62 NSCLC; 5.14% (active) with NCI-H460 lung; -10.3% (active) with HOP-92 NSCLC. Further, the growth with NCI-H522 lung is 13.3%; in the test with A549/ATCC NSCLC it was 6.34% (active); in the test with 786-0 renal, 4.15% (active); in the test with COLO 205 colon, 1.61% (active).

The values above are taken from PubChem BioAssay (NCI).
